Measured values: PubChem BioAssay (Tox21)
Inconclusive results are not listed. Unmarked numbers belong to inactive results. The source made the active and inactive calls. Calls follow the shape of the dose curve; as a rule, active = well fitted curve in the direction sought with a large enough effect in the repeat runs; inconclusive = weak or mixed curves; inactive = no such curve, though single readings can be large; an effect the other way counts as inactive or inconclusive.

Tested on: not listed separately
Assay: Caspase-3/7 induction in HepG2 cells by small molecules, qHTS cell viability counter screen (AID 1346981); also: nearly all actives have a fitted effect of over 30% in size
Details: CellTiter-Fluor fluorescence, 17 h; series mostly up to 92.4 µM; activity change, negative = cytotoxicity: at the top concentration
How it was run: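 Wild-type HepG2 cells (2,000/well) were allowed to settle for 5 hr at 37 C, 5% CO2, then dosed with compounds in DMSO by pin transfer. After 16 hr at 37 C, CellTiter-Fluor was added and fluorescence read 1 hr later.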
% is scaled to controls: 0 for no effect and ±100 for the full control effect; potency is read from the fitted curve at half-maximal effect.

SMILES | activity change, negative = cytotoxicity | Potency
Cc1cccc2c1ccc1ccccc12 | 0.619% | –
Cc1ccc2n[nH]nc2c1 | 0.951% | –
CC(C=O)c1ccccc1 (stereo not given) | 4.49% | –
CCc1cccc(C)c1N(C(=O)CS(=O)(=O)O)C(C)COC (stereo not given) | 0.43% | –
O=C(CCCCCCCCc1cccnc1)N1CCC(C=C(c2ccccc2)c2ccccc2)CC1 | 10.7% | –
CN1CC[C@H](c2c(O)cc(O)c3c(=O)cc(-c4ccccc4Cl)oc23)[C@H](O)C1 | – | 0.335 µM (active)
O=C1c2ccccc2C(=O)c2c(Cl)cccc21 | 3.64% [at 42.5 µM] | –
C=CC(=O)OCC(Br)CBr (stereo not given) | -1.34% | –
O=C1OCc2ccccc21 | 2.54% | –
Oc1cccc2c(O)cccc12 | -1.67% | –
CCN(CC)c1ccc(C=O)c(O)c1 | -7.65% | –
Cc1ccc(C=O)cc1 | -0.0076% [at 42.5 µM] | –
COCCC(=O)OC | 1.05% | –
Nc1cc([N+](=O)[O-])ccc1Cl | 2.73% | –
CC/C=C(\C)C=O | 2.96% | –
Cc1ccc(N=Nc2c(O)ccc3ccccc23)c(C)c1 | – | 8.41 µM (active)
CCOC=C(C(=O)OCC)C(=O)OCC | -2.98% | –
O=C(Cl)c1ccc(Cl)cc1Cl | 5.27% | –
Nc1ccc(F)c([N+](=O)[O-])c1 | -0.747% | –
N#Cc1nc(Cl)c(Cl)c(Cl)c1Cl | – | 43.3 µM (active)

SMILES | activity change, negative = cytotoxicity | Potency
Oc1ccc2c(c1)CCC2 | -1.98% | –
c1ccc(-c2nc3ccccc3[nH]2)cc1 | -3.12% | –
CCCCCCCCc1ccc(Nc2ccc(CCCCCCCC)cc2)cc1 | -0.661% [at 42.5 µM] | –
Cc1cc(C)c(O)c(C(C)(C)C)c1 | -0.0148% | –
CC1=CC[C@@H](C(C)(C)O)CC1 | 10.9% | –
CC(c1cc(C(C)(C)C)cc(C(C)(C)C)c1O)c1cc(C(C)(C)C)cc(C(C)(C)C)c1O | 7.65% | –
Cc1ccc(C2OC[C@@H]3OC(c4ccc(C)cc4)O[C@H]([C@H](O)CO)[C@@H]3O2)cc1 (stereo not given in full) | 6.41% | –
Cc1cccc(C)c1C | 0.518% | –
CC(CC(C)(C)C)CC(C)(C)CC(C)(C)C (stereo not given) | -1.25% [at 42.5 µM] | –
Brc1cc(Br)cc(Br)c1 | 1.42% | –
CCOc1nc(F)cc2nc(S(=O)(=O)Nc3c(Cl)cccc3C(=O)OC)nn12 | 2.19% | –
c1ccc2occc2c1 | 0.266% | –
CCC(=O)OC/C=C(\C)CCC=C(C)C | 1.17% | –
Nc1ccc2c(S(=O)(=O)O)cccc2c1S(=O)(=O)O | 3.32% [at 42.5 µM] | –
CC(C)(C)c1cc(CCC(=O)OCCSCCOC(=O)CCc2cc(C(C)(C)C)c(O)c(C(C)(C)C)c2)cc(C(C)(C)C)c1O | -1.61% [at 42.5 µM] | –
C/C(=C\c1ccc(C(=O)O)cc1)c1ccc2c(c1)C(C)(C)CCC2(C)C | 7.01% [at 42.5 µM] | –
CCCCCCCCCCCC(=O)Cl | -10.4% | –
CCn1c2ccccc2c2ccccc21 | -2.7% | –
CCCCCCCCCCCCN1CCCC1=O | – | 61.1 µM (active)
NC(=O)c1ccccc1Cl | -1.06% | –

Target: Nuclear receptor subfamily 1 group I member 2 (Homo sapiens) (UniProt O75469)
Sequence (O75469 whole entry, looked up): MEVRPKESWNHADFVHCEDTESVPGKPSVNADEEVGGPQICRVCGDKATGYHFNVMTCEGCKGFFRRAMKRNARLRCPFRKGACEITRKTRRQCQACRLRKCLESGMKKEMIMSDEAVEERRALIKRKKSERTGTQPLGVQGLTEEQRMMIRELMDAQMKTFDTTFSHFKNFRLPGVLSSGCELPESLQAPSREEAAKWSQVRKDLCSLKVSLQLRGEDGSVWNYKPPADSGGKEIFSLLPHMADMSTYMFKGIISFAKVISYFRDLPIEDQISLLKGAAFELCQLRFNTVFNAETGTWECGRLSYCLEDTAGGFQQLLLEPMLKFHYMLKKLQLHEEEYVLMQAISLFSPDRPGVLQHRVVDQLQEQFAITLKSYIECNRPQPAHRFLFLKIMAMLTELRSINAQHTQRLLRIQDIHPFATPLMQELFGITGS
Assay: Human pregnane X receptor (PXR) small molecule agonists, qHTS assay (AID 1346982); also: nearly all actives have a fitted effect of over 35% in size
Details: PXR-Luc HepG2, CYP3A4 luciferase reporter, 24 h; series mostly up to 92.4 µM; activation: at the top concentration
How it was run: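 PXR-Luc HepG2 cells (CYP3A4 promoter-driven luciferase) were seeded in medium with 5% charcoal-stripped FBS, left 5 hr at 37 C, then exposed to compounds in DMSO for 24 hr. Luminescence was read after ONE-Glo addition.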

SMILES | activation | Potency
Cc1cccc2c1ccc1ccccc12 | 19.1% | –
Cc1ccc2n[nH]nc2c1 | 10.9% | –
CC(C=O)c1ccccc1 (stereo not given) | 15.4% | –
CCc1cccc(C)c1N(C(=O)CS(=O)(=O)O)C(C)COC (stereo not given) | 3.93% | –
O=C(CCCCCCCCc1cccnc1)N1CCC(C=C(c2ccccc2)c2ccccc2)CC1 | – | 5.45 µM (active)
CN1CC[C@H](c2c(O)cc(O)c3c(=O)cc(-c4ccccc4Cl)oc23)[C@H](O)C1 | – | 0.106 µM (active)
O=C1c2ccccc2C(=O)c2c(Cl)cccc21 | – | 10.2 µM (active)
C=CC(=O)OCC(Br)CBr (stereo not given) | 8.61% | –
O=C1OCc2ccccc21 | 8.3% | –
Oc1cccc2c(O)cccc12 | – | 54.5 µM (active)
CCN(CC)c1ccc(C=O)c(O)c1 | – | 61.1 µM (active)
Cc1ccc(C=O)cc1 | 4.23% [at 42.5 µM] | –
COCCC(=O)OC | 6.57% | –
Nc1cc([N+](=O)[O-])ccc1Cl | 11.9% | –
CC/C=C(\C)C=O | 10% | –
Cc1ccc(N=Nc2c(O)ccc3ccccc23)c(C)c1 | – | 0.944 µM (active)
CCOC=C(C(=O)OCC)C(=O)OCC | 2.52% | –
O=C(Cl)c1ccc(Cl)cc1Cl | 22.3% | –
Nc1ccc(F)c([N+](=O)[O-])c1 | 2.58% | –
N#Cc1nc(Cl)c(Cl)c(Cl)c1Cl | – | 9.69 µM (active)

SMILES | activation | Potency
Oc1ccc2c(c1)CCC2 | 2.75% | –
c1ccc(-c2nc3ccccc3[nH]2)cc1 | – | 9.69 µM (active)
CCCCCCCCc1ccc(Nc2ccc(CCCCCCCC)cc2)cc1 | 18.1% [at 42.5 µM] | –
Cc1cc(C)c(O)c(C(C)(C)C)c1 | 1.2% | –
CC1=CC[C@@H](C(C)(C)O)CC1 | -2.44% | –
CC(c1cc(C(C)(C)C)cc(C(C)(C)C)c1O)c1cc(C(C)(C)C)cc(C(C)(C)C)c1O | 3.62% | –
Cc1ccc(C2OC[C@@H]3OC(c4ccc(C)cc4)O[C@H]([C@H](O)CO)[C@@H]3O2)cc1 (stereo not given in full) | 2.53% | –
Cc1cccc(C)c1C | 4.95% | –
CC(CC(C)(C)C)CC(C)(C)CC(C)(C)C (stereo not given) | 5.99% [at 42.5 µM] | –
Brc1cc(Br)cc(Br)c1 | 9.84% | –
CCOc1nc(F)cc2nc(S(=O)(=O)Nc3c(Cl)cccc3C(=O)OC)nn12 | 11% | –
c1ccc2occc2c1 | -11.5% | –
CCC(=O)OC/C=C(\C)CCC=C(C)C | 5.7% | –
Nc1ccc2c(S(=O)(=O)O)cccc2c1S(=O)(=O)O | 6.42% [at 42.5 µM] | –
CC(C)(C)c1cc(CCC(=O)OCCSCCOC(=O)CCc2cc(C(C)(C)C)c(O)c(C(C)(C)C)c2)cc(C(C)(C)C)c1O | 3.06% [at 42.5 µM] | –
C/C(=C\c1ccc(C(=O)O)cc1)c1ccc2c(c1)C(C)(C)CCC2(C)C | 5.13% [at 42.5 µM] | –
CCCCCCCCCCCC(=O)Cl | 2.34% | –
CCn1c2ccccc2c2ccccc21 | 18.6% | –
CCCCCCCCCCCCN1CCCC1=O | – | 27.3 µM (active)
NC(=O)c1ccccc1Cl | -12.7% | –
